Source: PubChem BioAssay (NCI)
Compounds without any hit were thinned out: in the full panel of roughly 83,000, 20% have a hit.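 Single-dose data. Exposure time 48 hours. Values below 10 considered active.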 A number with no mark means an inactive call. Activity calls are given as the source filed them.

Key:
Experiment in all cases: NCI-60 one-dose screen, 48 h (100 = growth as untreated, 0 = no growth, -100 = all killed)
HCT-15 colon = conditions: 10 µM unless noted
HT29 colon = conditions: 10 µM unless noted
SNB-75 CNS = conditions: 10 µM unless noted
U251 CNS = conditions: 10 µM unless noted
PC-3 prostate = conditions: 10 µM unless noted
SK-MEL-5 melanoma = conditions: 10 µM unless noted
UACC-62 melanoma = conditions: 10 µM unless noted
LOX IMVI melanoma = conditions: 10 µM
SK-MEL-28 melanoma = conditions: 10 µM unless noted
SK-MEL-2 melanoma = conditions: 10 µM unless noted
EKVX NSCLC = conditions: 10 µM unless noted
SN12C renal = conditions: 10 µM unless noted
TK-10 renal = conditions: 10 µM unless noted
ACHN renal = conditions: 10 µM unless noted
CAKI-1 renal = conditions: 10 µM unless noted
A498 renal = conditions: 10 µM unless noted
CCRF-CEM leukemia = conditions: 10 µM unless noted
MOLT-4 leukemia = conditions: 10 µM unless noted
SNB-19 CNS = conditions: 10 µM unless noted
UO-31 renal = conditions: 10 µM unless noted

Row | SMILES | growth (HCT-15 colon) | growth (HT29 colon) | growth (SNB-75 CNS) | growth (U251 CNS) | growth (PC-3 prostate) | growth (SK-MEL-5 melanoma) | growth (UACC-62 melanoma) | growth (LOX IMVI melanoma) | growth (SK-MEL-28 melanoma) | growth (SK-MEL-2 melanoma) | growth (EKVX NSCLC) | growth (SN12C renal) | growth (TK-10 renal) | growth (ACHN renal) | growth (CAKI-1 renal) | growth (A498 renal) | growth (CCRF-CEM leukemia) | growth (MOLT-4 leukemia) | growth (SNB-19 CNS) | growth (UO-31 renal)
1 | Cc1cc2nc(CC(=O)c3ccncc3)c(=O)[nH]c2cc1C | 94.6% | 105% | 86.2% | 77.2% | 95.6% | 98.1% | 88.9% | 106% | 109% | 115% | 56.1% | 84.7% | 107% | 93.6% | 82.9% | 98.4% | 93.6% | 104% | – | –
2 | S=C1SCN(Cc2cccs2)CN1Cc1cccs1 | 96.6% | – | 86.2% | 95.6% | 96.2% | 94% | 94% | 93% | 109% | 99% | – | 98.7% | 90.7% | 105% | – | 95.7% | 70.9% | 100% | 96.5% | 88.8%
3 | Nc1nc(-c2ccccc2)nc(N)c1N=O | 53.6% | – | 44.8% | 52.4% | 79.9% | 100% | 71.8% | 66.7% | 75.3% | 88% | 89.1% | 74% | 51.6% | 58.9% | – | 112% | 34.8% | 58.1% | 88.7% | 45.8%
4 | Cc1cc(C(=O)c2ccc(Cl)cc2)ccc1O | 112% | – | 96% | 101% | – | 95.3% | 89.8% | 99.3% | 105% | 125% | 81% | 89.3% | 87% | 87.3% | 90.5% | 76.1% | 96.9% | 102% | 116% | 84.7%
5 | Oc1ccc(Br)cc1Sc1cc(Br)ccc1O | 36.6% | – | 59.4% | 46.9% | 65.4% | 2.54% (active) | 7.3% (active) | 43.6% | 38.9% | – | – | 23.9% | 115% | 47.8% | 99.7% | – | 34.3% | 40.4% | 41.3% | 32.9%
6 | S=c1[nH]c2cc(Cl)ccc2s1 | – | 102% | 92.3% | 101% | 94.1% | 95.7% | 88.4% | 97.6% | 110% | 100% | 102% | 96.6% | 97.6% | 95.2% | 92.3% | 132% | -43.5% (active) | 108% | 94% | 66%
7 | COc1ccc2nc3cc(Cl)ccc3c(NCCCCCN3CCCCC3)c2c1 | -32.2% (active) | – | -98.1% (active) | -74.5% (active) | -45.3% (active) | -96.9% (active) | -67.9% (active) | -80.4% (active) | -79.9% (active) | – | – | 10.3% | -9.41% (active) | – | -50.3% (active) | 19.7% | -27.6% (active) | -19.5% (active) | 2.99% (active) | -40.6% (active)
8 | Cc1oc2c(C)c3oc(=O)cc(C)c3cc2c1CCl | 91.8% | – | – | 82.9% | 91% | 77.6% | 44.3% | 56.6% | 93.3% | – | 68.4% | – | 86.1% | – | 51.8% | 61.8% | 47.6% | 63.6% | 81.5% | 47.6%
9 | CN=C(N)N/N=C(\C)c1ccc2c(c1)Cc1ccccc1-2 | -81.4% (active) | – | – | -82.2% (active) | -20.6% (active) | -100% (active) | -80.2% (active) | -83.9% (active) | -98.4% (active) | -51.8% (active) | 1.95% (active) | -40.5% (active) | -75% (active) | – | -53.9% (active) | -8.05% (active) | -35.2% (active) | -63% (active) | -40% (active) | -87.9% (active)
10 | CCCCCCCCCCCCCCCCCC[S+](C)CC (stereo unspecified) | 38.8% | – | -25.1% (active) | -57.5% (active) | 36.3% | -99.1% (active) | 19.3% | -51.6% (active) | – | – | 91.7% | 25.7% | 9.52% (active) | 16.2% | – | 63.2% | 14.6% | -4.95% (active) | 8.74% (active) | 59.6%
11 | NC(=S)Nc1ccc2c(c1)Cc1ccccc1-2 | 95.7% | – | 73.8% | 83.7% | – | 88.9% | 77.3% | 91.4% | 103% | 89.6% | 67.1% | 89.4% | 121% | 91.7% | 92.1% | 110% | 70.5% | 88.7% | 87.7% | 55.2%
12 | O=C1CSC(=S)N1Cc1cccnc1 | 58.3% | – | 83.3% | – | 85.1% | 99.8% | 87.6% | 17.5% | 92.1% | 85.8% | – | 103% | 9.3% (active) | – | 63.9% | – | 12.9% | – | 110% | 71%
13 | COc1ccc2c(c1OC)OCC(CN(C)C)C2=O (stereo unspecified) | -58.5% (active) | – | 93.4% | 103% | 98.3% | 101% | 95.9% | 87% | – | 112% | 99.4% | 98.5% | 90.7% | – | 94.4% | 104% | 60% | 61.1% | 99.1% | -72.5% (active)
14 | CC1(C)OCC(COC(c2ccccc2)(c2ccccc2)c2ccccc2)O1 (stereo unspecified) | – | 91.9% | 89.3% | 95.3% | 89.2% | 105% | 99.3% | 89.1% | 103% | 83.3% | – | 102% | 88.5% | – | 89.1% | 57.2% | 102% | 93.1% | 100% | 85.7%
15 | CC(C)(C)c1ccc(O)c(-c2ccccc2)c1 | 102% | – | – | 96.3% | 95.2% | 116% | 103% | 103% | 119% | – | 103% | 109% | 99.5% | – | 86.7% | 121% | 97.1% | -54.2% (active) | 121% | 110%
16 | O=C(c1ccccc1)c1cc2ccccc2oc1=O | 108% | – | 71.8% | 90.2% | – | – | 93.4% | 89.8% | – | – | 95.5% | 89.4% | 130% | 101% | 98.7% | 117% | 101% | – | 97.4% | 59.3%
17 | CC(=O)c1c(O)c(C)c(O)c2c1OC1=CC(=O)C(C(C)=O)C(=O)C12C (stereo unspecified) | 84.4% | – | – | 74.9% | 45.3% | 90.9% | 62.8% | – | 84.4% | 83.7% | 51.9% | – | 103% | – | 74.2% | 76.3% | – | – | 96.9% | 58.7%
18 | Nc1ccc(-c2ccc(N)c(S(=O)(=O)O)c2)cc1S(=O)(=O)O | 118% | – | 83.1% | 115% | – | 111% | – | 94.4% | 119% | 127% | 119% | 102% | 122% | 105% | 123% | 141% | 127% | 131% | 101% | 94.5%
